Measurements as given in PubChem BioAssay (NCI).
Compounds without any hit were thinned out: in the full panel of roughly 83,000, 20% have a hit.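 Method: cells in 96-well plates; compound added at one concentration; 48 h incubation; percent growth measured; values under 10 scored active.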 A number with no mark means an inactive call. The source made the active and inactive calls.

Columns and labels:
Assay in all cases: NCI-60 one-dose screen, 48 h (100 = growth as untreated, 0 = no growth, -100 = all killed)
Details in all cases: 10 µM unless noted
NCI-H23 lung = tested on: NCI-H23 lung
NCI-H226 lung = tested on: NCI-H226 lung
NCI-H322M lung = tested on: NCI-H322M lung
HOP-62 NSCLC = tested on: HOP-62 NSCLC
NCI-H460 lung = tested on: NCI-H460 lung
HOP-92 NSCLC = tested on: HOP-92 NSCLC
NCI-H522 lung = tested on: NCI-H522 lung
A549/ATCC NSCLC = tested on: A549/ATCC NSCLC
786-0 renal = tested on: 786-0 renal
COLO 205 colon = tested on: COLO 205 colon
DU-145 prostate = tested on: DU-145 prostate
K-562 leukemia = tested on: K-562 leukemia
MALME-3M melanoma = tested on: MALME-3M melanoma
MDA-MB-231 breast = tested on: MDA-MB-231 breast
RXF 393 renal = tested on: RXF 393 renal
SF-268 CNS = tested on: SF-268 CNS
SF-295 CNS = tested on: SF-295 CNS
SF-539 CNS = tested on: SF-539 CNS
UACC-257 melanoma = tested on: UACC-257 melanoma
M14 melanoma = tested on: M14 melanoma

SMILES	growth (NCI-H23 lung)	growth (NCI-H226 lung)	growth (NCI-H322M lung)	growth (HOP-62 NSCLC)	growth (NCI-H460 lung)	growth (HOP-92 NSCLC)	growth (NCI-H522 lung)	growth (A549/ATCC NSCLC)	growth (786-0 renal)	growth (COLO 205 colon)	growth (DU-145 prostate)	growth (K-562 leukemia)	growth (MALME-3M melanoma)	growth (MDA-MB-231 breast)	growth (RXF 393 renal)	growth (SF-268 CNS)	growth (SF-295 CNS)	growth (SF-539 CNS)	growth (UACC-257 melanoma)	growth (M14 melanoma)
O=C(Nc1ccccc1Cl)c1ccc(NC2=C(Cl)C(=O)N(C3CCCCC3)C2=O)cc1	-24.1% [30 µM] (active)	97.1% [30 µM]	16.2% [30 µM]	88.4% [30 µM]	32.8% [30 µM]	-16.8% [30 µM] (active)	70.3% [30 µM]	94% [30 µM]	69.9% [30 µM]	66.6% [30 µM]	28.8% [30 µM]	25.3% [30 µM]	80.6% [30 µM]	85.4% [30 µM]	-12.1% [30 µM] (active)	60.5% [30 µM]	21.6% [30 µM]	82% [30 µM]	54.9% [30 µM]	92.6% [30 µM]
CCN1CCC2(CC1)NC(=O)c1c(c3ccc(Cl)c(Cl)c3n1C)C2C#N (stereo not given)	70%	72%	57%	62%	54.6%	40.5%	61.5%	52.1%	63.7%	-31.4% (active)	72.7%	23.3%	-6.1% (active)	60.5%	76.6%	51.4%	70.8%	52%	-5.12% (active)	-38.5% (active)
C#CC(F)(F)[C@]1(O)CC[C@H]2[C@@H]3CCC4=CC(=O)CCC4=C3[C@@H](c3ccc(C(C)=O)cc3)C[C@@]21C	38.5%	93.3%	96.7%	74.4%	97.4%	-31.7% (active)	-73% (active)	73.4%	-41% (active)	78.3%	86.4%	61.4%	-63.4% (active)	60.6%	85.4%	36.3%	22.5%	-81.9% (active)	89.8%	96.6%
Cc1ccc2c(c1)C(=O)/C(=C/c1cccc(OCC(=O)c3ccc(Cl)cc3)c1)CS2	79%	91.6%	72.9%	105%	98.8%	61.5%	46.8%	103%	103%	111%	108%	29.2%	95.9%	61.9%	4.49% (active)	108%	125%	112%	120%	107%
CC(=O)Nc1ccc(S(=O)(=O)Nc2cccc(-c3nc(-c4ccc(NC(=O)c5cccnc5)cc4Cl)no3)c2)cc1	42.1%	57.9%	41.6%	34.9%	18%	32.1%	11.2%	44.2%	41.7%	21.7%	54.6%	18.9%	59.7%	47.5%	76.5%	48.2%	42.2%	7.87% (active)	35%	27.1%
COC[C@H](C)n1c(C2CCOCC2)nc2cnc3cc(-c4c(C)noc4C)c(OC)cc3c21	70.4%	67%	50.4%	39.8%	65.2%	37.1%	34.4%	45.6%	51.6%	28.9%	77.5%	39.1%	75.7%	55.4%	67%	76.7%	53.7%	40.7%	38.3%	42.5%
Oc1cccc2ccc(N/N=C/c3cc(CN4CCOCC4)c(O)c4ncccc34)nc12	-2.08% (active)	26.5%	27.7%	7.13% (active)	-7.47% (active)	43.5%	-13.7% (active)	5.15% (active)	19.4%	12.2%	22.4%	13.4%	16.3%	20%	10.4%	18.7%	17.5%	9.66% (active)	17.8%	4.83% (active)
Cc1cc(NS(=O)(=O)c2ccc(-c3cnc(C4CC4)o3)cc2)ccc1Cl	24.3%	58.4%	44.7%	34.1%	7.65% (active)	60.7%	-11.7% (active)	15.3%	33.7%	-13.7% (active)	14.3%	10.2%	46.3%	33.9%	-10.7% (active)	49.4%	1.8% (active)	-28.6% (active)	45%	4.78% (active)
COc1ccc(C(=O)COc2cccc(/C=C3\CSc4ccccc4C3=O)c2)cc1	12.9%	79.9%	62.4%	86.9%	72.6%	60.4%	-63.1% (active)	87.4%	80.2%	105%	102%	-73.4% (active)	-67.2% (active)	76.6%	-39.6% (active)	51.7%	38%	62.5%	-35.8% (active)	-26.3% (active)
OC(COc1cccc2ccccc12)CN1CCN(c2ccccc2Cl)CC1 (stereo not given)	80.3%	106%	95.5%	88%	91.1%	74.5%	98.8%	96.6%	91.4%	104%	109%	99.3%	108%	83.7%	158%	98.6%	86.4%	93.2%	-1.88% (active)	84.7%
COc1ccc(-c2cc(Nc3ccnc(N4CCOCC4)n3)on2)cc1	36.8%	31.8%	47.1%	40.9%	14.5%	74.8%	4.99% (active)	30.4%	35.6%	2.68% (active)	19.6%	13.1%	87.2%	57.9%	-6.95% (active)	62.6%	39.3%	-31.9% (active)	72.7%	26.9%
C=CC(=O)Nc1cccc(Nc2nc(SC)nc(-c3cccc([N+](=O)[O-])c3)c2C#N)c1	44.8%	47.2%	74%	53.4%	40.4%	-19.6% (active)	38.7%	7.62% (active)	63.8%	20.3%	30%	46.5%	14.9%	52.2%	18.5%	74.8%	49.7%	76.6%	49%	45%
C(=N/Nc1ncc(-c2cc3cc(-c4ccccc4)ccc3o2)s1)/c1cccs1	99.9%	104%	33.8%	118%	7.38% (active)	105%	86.1%	13.3%	101%	72.4%	97.2%	96.6%	97.8%	109%	129%	102%	98.1%	99.6%	102%	111%
Cc1ccc2oc(=O)cc(C3c4ccc([nH]4)C(c4cc(=O)oc5ccc(C)cc45)c4ccc([nH]4)C(c4cc(=O)oc5ccc(C)cc45)c4ccc([nH]4)C(c4cc(=O)oc5ccc(C)cc45)c4ccc3[nH]4)c2c1 (stereo not given)	-53.2% (active)	-39.2% (active)	-10.2% (active)	-68.2% (active)	-66.4% (active)	-24.1% (active)	-63.5% (active)	-24.6% (active)	-58.9% (active)	-80.6% (active)	-46.3% (active)	-26% (active)	-35.1% (active)	-53.8% (active)	-87.3% (active)	-39.5% (active)	-78.2% (active)	-75.1% (active)	-67.7% (active)	-71.9% (active)
CSc1nc(NCCO)c(C#N)c(-c2cccc([N+](=O)[O-])c2)n1	99.5%	93.1%	102%	91.6%	101%	79.4%	92.3%	105%	100%	116%	108%	90.8%	111%	86.5%	104%	95.6%	98.3%	96.7%	115%	104%
